{"source": "the OligoGym collection", "data": [{"molecular_target": "PPP1R13B", "experiment": "pooled miR-30 sensor sort-seq; sequence = guide strand", "details": "shRNA", "values": [{"sequence": "TTCACTGATTCGCTTGTCCATC", "sensor-assay potency score (higher = more potent)": -0.504}, {"sequence": "TTCAGAAATAGACTGCTGCTGA", "sensor-assay potency score (higher = more potent)": 0.172}, {"sequence": "TACATTTATTACATTTCTCTGA", "sensor-assay potency score (higher = more potent)": -0.374}, {"sequence": "TACACTGCTTTAACTGACTTAT", "sensor-assay potency score (higher = more potent)": -0.93}, {"sequence": "TTTCTTCAGCTTGTTCTCCTGG", "sensor-assay potency score (higher = more potent)": 0.329}, {"sequence": "TTCCTTGGCAACCAACATCTGC", "sensor-assay potency score (higher = more potent)": -1.09}, {"sequence": "TAAGAGTTCCTTCTGCTGCTGA", "sensor-assay potency score (higher = more potent)": 0.621}]}, {"molecular_target": "PPP1R15A", "experiment": "pooled miR-30 sensor sort-seq; sequence = guide strand", "details": "shRNA", "values": [{"sequence": "TTCTGTGAGCTTCTTTCTTTAC", "sensor-assay potency score (higher = more potent)": -1.62}, {"sequence": "TTTTACTGCTTCCACCAGCCAG", "sensor-assay potency score (higher = more potent)": -1.03}, {"sequence": "AAGAGAACTTGTTAACTCCCTC", "sensor-assay potency score (higher = more potent)": 0.225}, {"sequence": "ATGGACAGTGACCTTCTCGGAG", "sensor-assay potency score (higher = more potent)": -1.22}, {"sequence": "TTGCCAGAGGAGTCCTAGCTTC", "sensor-assay potency score (higher = more potent)": -1.05}, {"sequence": "TTTACTGCTTCCACCAGCCAGG", "sensor-assay potency score (higher = more potent)": -0.645}, {"sequence": "TTCAGGAAGGGAACTGCTGGTT", "sensor-assay potency score (higher = more potent)": -0.684}, {"sequence": "TAGGGGAGTCTCAGGGTCCGGA", "sensor-assay potency score (higher = more potent)": -1.44}, {"sequence": "TTCTGTTCTTTTATCCTCCGTG", "sensor-assay potency score (higher = more potent)": -0.152}, {"sequence": "TCCTTTTACTGCTTCCACCAGC", "sensor-assay potency score (higher = more potent)": -1.39}, {"sequence": "TAGAGGTTCTGTGAGCTTCTTT", "sensor-assay potency score (higher = more potent)": 0.0683}, {"sequence": "TGGACAGTGACCTTCTCGGAGA", "sensor-assay potency score (higher = more potent)": -1.41}]}, {"molecular_target": "PPP1R3A", "experiment": "pooled miR-30 sensor sort-seq; sequence = guide strand", "details": "shRNA", "values": [{"sequence": "TTGTTTTTCATTAACACCTAAA", "sensor-assay potency score (higher = more potent)": -0.918}, {"sequence": "TGGATTAGCATTATCATCCAGG", "sensor-assay potency score (higher = more potent)": -0.615}, {"sequence": "TTGAATTACAAATATTTTCTGA", "sensor-assay potency score (higher = more potent)": -0.0203}, {"sequence": "TATAGGTACAAATTCATTCTGA", "sensor-assay potency score (higher = more potent)": 0.416}, {"sequence": "TAAAATGTCATAATGTGTCTGC", "sensor-assay potency score (higher = more potent)": 0.498}, {"sequence": "TTGGTGAATGAGACACATCTGC", "sensor-assay potency score (higher = more potent)": -0.3}, {"sequence": "TTATCATCAACTCTAATTCTTT", "sensor-assay potency score (higher = more potent)": -0.712}, {"sequence": "TATAGGTATTTAATGATCCAAA", "sensor-assay potency score (higher = more potent)": -1.48}, {"sequence": "TTTGTTTTTCATTAACACCTAA", "sensor-assay potency score (higher = more potent)": -0.646}, {"sequence": "TTGAACAATGAATAGTCCCATT", "sensor-assay potency score (higher = more potent)": -1.02}, {"sequence": "TTGATGAACAAACTTGACCAGT", "sensor-assay potency score (higher = more potent)": -0.427}, {"sequence": "TTACATATACTAACTTCTCAAA", "sensor-assay potency score (higher = more potent)": -1.14}]}, {"molecular_target": "PPP2R2B", "experiment": "pooled miR-30 sensor sort-seq; sequence = guide strand", "details": "shRNA", "values": [{"sequence": "TTGACTAGTATTCAGTATGTGA", "sensor-assay potency score (higher = more potent)": -0.666}, {"sequence": "TTCTTCTATTTCTAAACTCTTC", "sensor-assay potency score (higher = more potent)": -0.752}, {"sequence": "TAAACTCTTCAGGTAATCGAAC", "sensor-assay potency score (higher = more potent)": -0.877}, {"sequence": "TCTGTTGCTTGGATCTTCCGGC", "sensor-assay potency score (higher = more potent)": 0.454}, {"sequence": "TTAAATACTACAGACAACCTCA", "sensor-assay potency score (higher = more potent)": 0.289}, {"sequence": "TAGAGGGAACACAGCTTGCTGC", "sensor-assay potency score (higher = more potent)": -0.62}, {"sequence": "TTTTACTCTCCTGCTCTCGTTG", "sensor-assay potency score (higher = more potent)": -0.655}, {"sequence": "TTCATAGAGGGAACACAGCTTG", "sensor-assay potency score (higher = more potent)": -0.115}, {"sequence": "TTGACGGTCAAGTAGTCCCTGG", "sensor-assay potency score (higher = more potent)": -0.065}]}]}
